Screening results: PubChem BioAssay, The Scripps Research Institute Molecular Screening Center
Most compounds without a hit are left out; they make up all but 1.1% or so of the library.
OPRM1-OPRD1 ag: agonists of human mu-delta opioid receptor heterodimerization. P35372+P41143. cells, OPRM1-OPRD1 heterodimerization, luminescence. activation, % at 9.3 µM. actives 0.3% (n = 340,000);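 also: 0% = vehicle-treated cells and 100% = reference agonist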
HTR5A inv ctr: inverse agonist of human HTR5A in OPRM1-OPRD1 counter-screen; P47898; HTR5A cell line, luminescence, inverse agonism; inhibition, % at 9.3 µM; actives 0.083% (n = 340,000); in the data active = inhibition mostly above about 23%, no sharp cut-off; inactive = mostly below about 18%;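 also: 0% = cells with DMSO and 100% = no-cell wells with DMSO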
Target sequence (P47898 whole entry, looked up): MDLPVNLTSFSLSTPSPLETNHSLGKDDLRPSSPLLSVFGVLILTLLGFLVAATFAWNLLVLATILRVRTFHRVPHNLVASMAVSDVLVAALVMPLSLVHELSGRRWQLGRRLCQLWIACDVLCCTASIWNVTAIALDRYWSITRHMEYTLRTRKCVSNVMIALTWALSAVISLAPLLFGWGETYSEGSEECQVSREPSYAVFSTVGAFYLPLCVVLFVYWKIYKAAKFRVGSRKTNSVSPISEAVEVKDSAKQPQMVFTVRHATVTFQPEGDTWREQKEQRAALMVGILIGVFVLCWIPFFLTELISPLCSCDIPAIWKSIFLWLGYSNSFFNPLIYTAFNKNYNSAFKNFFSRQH
HTR5A ag: HTR5A agonism, opioid heterodimer counter-screen. activation, % at 9.3 µM. P47898. HTR5A agonist assay, luminescence, cell-based. actives 0.61% (n = 340,000); in the data active = activation mostly above about 9.5%, no sharp cut-off; inactive = mostly below about 7.6%;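 also: 0% = cells with vehicle only and 100% = reference agonist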
OPRM1-OPRD1 inv: inverse agonist of human OPRM1-OPRD1 heterodimerization; AID 504357; inhibition, % at 9.3 µM; actives 0.21% (n = 340,000); cell-based MOR-DOR heterodimer luminescence, inverse agonism; in the data active = inhibition above about 22%, passing the limit was not always enough;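 also: 0% = cells with DMSO and 100% = wells without cells with DMSO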
MOR-DOR ag conf: confirmation of human OPRM1-OPRD1 heterodimerization agonists; shares compounds with OPRM1-OPRD1 ag; cells, MOR-DOR heterodimerization, luminescence complementation; activation, % at 9.3 µM; actives 45% (n = 830);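 also: 0% = vehicle-treated cells and 100% = reference agonist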
HTR5A ag counter: counter-screen for OPRM1-OPRD1 agonists: human HTR5A agonism | shares compounds with OPRM1-OPRD1 ag | HTR5A agonist counterscreen, cell luminescence | activation, % at 9.3 µM | actives 8% (n = 830); in the data active = activation above about 17%;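 also: 0% = vehicle-treated cells and 100% = reference agonist response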
Starred values were filed as active, the others as inactive; i = inactive; . = not tested or not shown. Rule as the data show it, unless noted: active = activation above about 18%; inactive = the rest.

SMILES	OPRM1-OPRD1 ag	HTR5A inv ctr	HTR5A ag	OPRM1-OPRD1 inv	others
CN(C)c1ccc(C(=O)N/N=C/C23CC[C@@H](O)CC2(O)CC[C@@H]2[C@@H]3CCC3(C)C(C4=CC(=O)OC4)CCC23O)cc1 (stereo not given in full)	59.1*	5.5	34.5*	-301.1
CN(C)C(CNC(=O)Cc1ccc(Br)cc1)c1ccccc1 (stereo not given)	141.4*	1.8	-0.6	i	MOR-DOR ag conf=213.8*;HTR5A ag counter=-4.5
CCN1/C(=C\C=C\C2=[N+](CC)c3ccccc3C2(C)C)C(C)(C)c2ccccc21	8.5	38.2*	-11.1	-52.9
CN1CCC23c4c5ccc(O)c4O[C@@H]2[C@H](O)C=CC3C1C5 (stereo not given in full)	.	4.7	-2.0	.
Cc1cccc(C#N)c1	-2.9	-2.2	0.5	15.4
O=c1[nH]c(=S)n(-c2ccccc2F)c(O)c1C=NCCN1CCNCC1	-2.4	8.2	-2.2	12.0
COc1ccc2c(c1O)[C@]13CCN(C)[C@H](C2)[C@@H]1CCC(=O)C3	96.4*	-15.7	5.0	i	MOR-DOR ag conf=23.3*;HTR5A ag counter=-0.9
O=c1c2ccccc2nc(/C=C/c2ccc(O)cc2)n1-c1ccc(O)cc1	2.7	10.5	-3.0	-12.1
CC(=O)OC1CC(OC2C(O)CC(OC3C(O)CC(OC4CCC5(C)C(CCC6C5CCC5(C)C(C7=CC(=O)OC7)CCC65O)C4)OC3C)OC2C)OC(C)C1OC1OC(CO)C(O)C(O)C1O (stereo not given)	67.9*	-146.4	37.5*	-349.1
C#CC1(O)CCC2C3CCC4=CC(=O)CCC4=C3C=CC21C (stereo not given)	-0.3	-42.8	10.9*	1.6
CC12CCC(O)CC1CCC1C2CCC2(C)C(C3=CC(=O)OC3)C(O)CC12O (stereo not given)	69.5*	-128.0	33.4*	-304.1
COC(=O)C1C2c3ccccc3C(c3ccccc32)C1(C)C(=O)OC (stereo not given)	-1.7	-0.5	0.1	8.7
CC(=O)OC1C2CCC1C(N1CCCCC1)CC2 (stereo not given)	-2.4	0.1	-1.6	11.7
C[C@@H]1O[C@@H](O[C@@H]2C=C3CCC4C(CC[C@]5(C)[C@@H](c6ccc(=O)oc6)CC[C@]45O)[C@@]3(C)CC2)[C@H](O)[C@H](O)[C@H]1O (stereo not given in full)	70.6*	-106.5	29.8*	-381.5	MOR-DOR ag conf=33.8*;HTR5A ag counter=27.2*
CCCNC(=O)N1[C@H]2CC[C@@H]1C(C(=O)OC)=C(c1cccc(C#N)c1)C2	-1.3	-3.7	13.3*	5.9
C[C@@H]1O[C@@H](O[C@@H]2C=C3CC[C@@H]4C(CC[C@]5(C)[C@@H](c6ccc(=O)oc6)CC[C@]45O)[C@@]3(C)CC2)[C@H](O)[C@H](O)[C@H]1O (stereo not given in full)	67.9*	-64.7	22.1*	-392.6
C[C@]12CCC3C(CC[C@@H]4C[C@H](O)CC[C@]34C)C1CCC2=O (stereo not given in full)	2.9	2.5	-0.6	-14.6
CC1[C@H]2Cc3ccc(O)cc3[C@]1(C)CCN2CCc1ccccc1 (stereo not given in full)	338.9*	18.9	-8.2	i	MOR-DOR ag conf=315.0*;HTR5A ag counter=0.3
CC(C)c1ccc(-n2c(O)c(C=NCCN3CCNCC3)c(=O)[nH]c2=S)cc1	0.9	-38.8	10.0*	-4.3
COc1ccc(C(CN(C)C)C2(O)CCCCC2)cc1 (stereo not given)	-2.2	-18.4	-3.4	12.2
CC(=O)NCCc1c[nH]c2ccccc12	0.1	9.0	-0.5	-0.6
C[C@]12CC[C@H](O)C[C@H]1CC[C@@H]1[C@@H]2CC[C@]2(C)[C@@H](C3=CC(=O)OC3)CC[C@]12O	71.3*	-73.9	36.5*	-394.9
Cn1c(O)c(/C=N/N2CCOCC2)c(=O)n(C)c1=S	-2.7	1.7	4.1	14.1
CCC(=O)C(CCN1CCOCC1)(c1ccccc1)c1ccccc1	271.4*	2.8	0.7	i	MOR-DOR ag conf=250.2*;HTR5A ag counter=-1.1
Cc1ccc2[nH]c(C)c(CCNCc3ccco3)c2c1	0.4	4.9	-1.3	-1.9
SMILES	OPRM1-OPRD1 ag	HTR5A inv ctr	HTR5A ag	OPRM1-OPRD1 inv	others
CC1OC(OC2CC(O)C3(CO)C4C(O)CC5(C)C(C6=CC(=O)OC6)CCC5(O)C4CCC3(O)C2)C(O)C(O)C1O (stereo not given)	80.0*	0.1	26.1*	-403.7	MOR-DOR ag conf=5.0;HTR5A ag counter=3.3
COc1ccc(SCC2CN(C)CCC2c2ccc(F)cc2)cc1 (stereo not given)	2.6	-8.7	3.0	-13.3
COc1ccc(-c2cc(=O)oc3c(C)c(OC(C)C(=O)N4C[C@H]5C[C@@H](C4)c4cccc(=O)n4C5)ccc23)cc1 (stereo not given in full)	-1.8	-1.6	1.7	9.0
CC1(C)CC(CCNCc2ccc3c(c2)OCO3)(Cc2ccccc2)CCO1 (stereo not given)	30.9*	3.0	-1.1	-162.8	MOR-DOR ag conf=27.6*;HTR5A ag counter=-4.1
COC(=O)C1=COC(C)C2CN3CCC4(C(=O)Nc5ccccc54)C3CC12 (stereo not given)	-0.8	21.2	1.4	3.8
CCC(C)N1C(=O)NC(=O)C2(Cc3c(ccc4ccccc34)N(C)C2)C1=O (stereo not given)	20.2*	-29.7	13.5	-126.1	MOR-DOR ag conf=214.6*;HTR5A ag counter=-1.2
COC(=O)C1=C(c2cccc(C#N)c2)C[C@@H]2CC[C@H]1N2C(=O)NCCCOC(C)C	2.1	-23.8	-0.1	-11.6
Cc1cccc(N=C2c3cc([N+](=O)[O-])ccc3-c3c2cc([N+](=O)[O-])cc3[N+](=O)[O-])c1	9.4	-18.4	4.5	-48.7
Cc1cc(NC(=O)COC(=O)c2c(C)nn(Cc3ccccc3)c2C)no1	0.3	-4.8	12.0*	-1.7
C=C1C(=O)O[C@@H]2C[C@@H](C)[C@@H]3C=CC(=O)[C@@]3(C)[C@@H](OC(=O)CC(=O)O[C@H]3[C@@H]4C(=C)C(=O)O[C@@H]4C[C@@H](C)[C@@H]4C=CC(=O)[C@]43C)[C@H]12	-8.2	7.5	-1.5	46.4*
CC12CC[C@H]3[C@@H](CCC4(O)C[C@H](O)CCC34/C=N/NC(=O)c3ccccc3O)C1(O)CCC2C1=CC(=O)OC1 (stereo not given in full)	34.8*	-29.5	9.4	-184.2	MOR-DOR ag conf=8.7;HTR5A ag counter=-0.1
CCOc1cccc(CNCCc2c(C)[nH]c3ccc(OC(F)(F)F)cc23)c1O	20.0*	-62.5	15.9*	-111.0
Cc1cc(NC(=O)CCl)nn1C	91.3*	-18.5	6.5	-468.6	MOR-DOR ag conf=1.1;HTR5A ag counter=1.9
CC(=O)C1CCC2(O)C3CCC4=CC(=O)CCC4(C)C3CCC12C (stereo not given)	-3.7	8.7	-2.2	19.1
CC(=O)OC1CC[C@]2(C#N)[C@H]3CC[C@]4(C)[C@H](C5C=CC(=O)O5)CCC4(O)C3CCC2(O)C1 (stereo not given in full)	51.4*	-69.3	18.7*	-245.8	MOR-DOR ag conf=17.9;HTR5A ag counter=21.1*
COC(=O)C1=C(c2cccc(C#N)c2)C[C@@H]2CC[C@H]1N2C(=O)NCc1ccco1	-1.4	-13.6	4.7	8.1
COc1cc(C)c(CNCCc2c[nH]c3ccccc23)cc1C	-0.6	-4.5	1.2	2.8
N#Cc1cc2c(nc1SCC(=O)Nc1cc(Cl)ccc1Cl)C1CCN2CC1	-0.6	-1.3	0.5	2.9
CC12CC[C@H]3[C@@H](CCC4(O)C[C@H](O)CCC34/C=N/NC(=O)Cc3ccccc3)C1(O)CCC2C1=CC(=O)OC1 (stereo not given in full)	2.2	-18.2	7.0	-11.2
CCC(=O)OC1(Cc2ccc(CC)cc2)CC(C)N(C)CC1C (stereo not given)	20.2*	-44.2	1.0	-105.8	MOR-DOR ag conf=1.7;HTR5A ag counter=1.3
CC1CC(OC(=O)c2ccccc2)(c2ccccc2)C(C)CN1C (stereo not given)	-5.0	5.2	-2.2	24.9
c1ccc2c(CCNC3=NCCC3)c[nH]c2c1	-2.5	-44.0	11.4*	14.0
